Compound activity as filed in PubChem.
TcdB inh – TcdB glycohydrolase inhibitors, primary screen, biochemical, single point, plate reader; Toxin B (Clostridioides difficile), P18177; TcdB glycohydrolase enzymatic assay; inhibition, % at 9.99 µM; actives 0.24% (n = 350,000); in the data active = inhibition above about 10%
Target sequence (P18177 whole entry, looked up): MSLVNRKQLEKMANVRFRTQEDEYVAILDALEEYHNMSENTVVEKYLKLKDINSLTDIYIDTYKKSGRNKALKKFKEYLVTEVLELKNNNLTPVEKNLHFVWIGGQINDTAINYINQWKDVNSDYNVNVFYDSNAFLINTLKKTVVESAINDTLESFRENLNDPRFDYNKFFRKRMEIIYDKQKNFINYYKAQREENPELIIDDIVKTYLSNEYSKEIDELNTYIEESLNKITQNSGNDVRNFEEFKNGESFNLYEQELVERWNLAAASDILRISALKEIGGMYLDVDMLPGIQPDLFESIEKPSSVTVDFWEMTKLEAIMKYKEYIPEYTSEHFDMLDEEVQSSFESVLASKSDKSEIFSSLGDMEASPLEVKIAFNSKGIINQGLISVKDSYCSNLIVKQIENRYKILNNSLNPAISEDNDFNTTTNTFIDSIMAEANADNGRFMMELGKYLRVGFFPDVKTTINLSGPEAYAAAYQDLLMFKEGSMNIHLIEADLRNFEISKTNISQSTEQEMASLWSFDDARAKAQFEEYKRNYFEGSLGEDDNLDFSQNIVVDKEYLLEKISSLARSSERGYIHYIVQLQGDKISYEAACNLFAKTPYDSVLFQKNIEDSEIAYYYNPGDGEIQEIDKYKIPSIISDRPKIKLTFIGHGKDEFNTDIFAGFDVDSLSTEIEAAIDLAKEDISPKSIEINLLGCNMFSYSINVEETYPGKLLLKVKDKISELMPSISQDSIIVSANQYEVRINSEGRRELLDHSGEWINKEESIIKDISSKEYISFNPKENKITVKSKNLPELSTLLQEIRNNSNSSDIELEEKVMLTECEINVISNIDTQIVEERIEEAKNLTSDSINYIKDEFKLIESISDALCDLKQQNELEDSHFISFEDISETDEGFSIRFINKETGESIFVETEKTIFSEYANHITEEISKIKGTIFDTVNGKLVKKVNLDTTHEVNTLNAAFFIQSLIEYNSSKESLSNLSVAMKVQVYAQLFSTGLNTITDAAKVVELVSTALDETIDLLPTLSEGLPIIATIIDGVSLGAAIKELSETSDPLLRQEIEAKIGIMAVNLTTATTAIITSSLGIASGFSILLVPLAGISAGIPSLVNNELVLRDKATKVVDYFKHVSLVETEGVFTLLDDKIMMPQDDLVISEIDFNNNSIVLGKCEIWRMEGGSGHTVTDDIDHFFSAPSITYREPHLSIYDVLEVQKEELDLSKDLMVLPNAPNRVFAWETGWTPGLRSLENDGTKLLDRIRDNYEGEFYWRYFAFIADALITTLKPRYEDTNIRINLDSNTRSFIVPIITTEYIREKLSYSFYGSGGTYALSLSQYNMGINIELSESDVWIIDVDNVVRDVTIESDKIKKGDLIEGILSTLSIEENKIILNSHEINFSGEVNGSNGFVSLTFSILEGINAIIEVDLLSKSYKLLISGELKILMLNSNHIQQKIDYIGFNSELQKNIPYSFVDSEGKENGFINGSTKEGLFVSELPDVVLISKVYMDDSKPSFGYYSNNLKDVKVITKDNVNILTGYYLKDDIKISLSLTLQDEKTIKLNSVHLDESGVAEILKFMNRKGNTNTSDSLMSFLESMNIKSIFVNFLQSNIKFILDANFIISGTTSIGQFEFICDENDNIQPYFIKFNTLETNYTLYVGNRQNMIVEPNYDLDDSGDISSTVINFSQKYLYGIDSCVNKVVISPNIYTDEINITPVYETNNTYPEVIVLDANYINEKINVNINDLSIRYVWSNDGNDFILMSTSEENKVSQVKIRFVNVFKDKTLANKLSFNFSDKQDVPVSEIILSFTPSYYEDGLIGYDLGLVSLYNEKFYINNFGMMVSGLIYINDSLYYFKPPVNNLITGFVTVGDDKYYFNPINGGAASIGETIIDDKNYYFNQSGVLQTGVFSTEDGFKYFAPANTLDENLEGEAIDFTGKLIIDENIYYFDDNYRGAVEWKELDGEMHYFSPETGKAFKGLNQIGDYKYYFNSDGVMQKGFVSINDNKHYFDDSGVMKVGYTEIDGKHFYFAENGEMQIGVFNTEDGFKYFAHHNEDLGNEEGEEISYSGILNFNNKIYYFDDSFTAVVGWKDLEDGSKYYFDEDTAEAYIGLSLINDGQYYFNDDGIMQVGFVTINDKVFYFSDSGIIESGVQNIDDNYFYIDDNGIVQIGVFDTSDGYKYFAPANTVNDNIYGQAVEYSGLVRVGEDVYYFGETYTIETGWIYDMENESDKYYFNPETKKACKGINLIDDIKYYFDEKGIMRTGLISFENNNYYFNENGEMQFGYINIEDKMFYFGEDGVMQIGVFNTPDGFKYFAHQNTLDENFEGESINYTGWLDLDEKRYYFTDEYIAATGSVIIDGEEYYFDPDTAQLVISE
Sa ugtP lethal – growth inhibition of ugtP-null S. aureus, primary screen, RN4220 ugtP deletion, OD600. actives 0.54% (n = 330,000). 16 h. growth inhibition, % (concentration not given with the values). AID 1259309, 2017; in the data active = growth inhibition above about 68%;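 also: plate controls were untreated wells for no effect and antibiotic for full effect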
PrP 5UTR inh – inhibition of PrP 5' UTR reporter expression. cell-based PrP 5' UTR mRNA reporter, plate reader. inhibition, % (concentration not given with the values). actives 0.35% (n = 340,000); in the data active = inhibition above about 52%; also: 0 = median of the neutral control wells
PfHsp40 rescue – rescue of yeast from PfHsp40 toxicity, primary screen, S. cerevisiae, ATP luminescence; growth rescue, % at 12.5 µM; S. cerevisiae expressing PfHsp40, growth rescue; actives 0.68% (n = 340,000); in the data active = growth rescue above about 28%, passing the limit was not always enough; inconclusive = no clear call, values can overlap the other calls;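 also: yeast W303a lacking pdr1 and pdr3 grown in galactose medium; growth measured after three days at 30 °C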
Sa RN4220 lethal – growth inhibition of S. aureus RN4220, primary screen, OD600; 16 h; inhibition, % (concentration not given with the values); actives 0.33% (n = 330,000); AID 1259311, 2017; in the data active = inhibition above about 85%;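 also: plate controls were untreated cells for no effect and reference antibiotic for full effect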
Active calls of the source: *; ? = inconclusive; nt = no result given. Most compounds without a hit are left out; they make up all but 1.2% or so of the library.

SMILES	TcdB inh	Sa ugtP lethal	PrP 5UTR inh	PfHsp40 rescue	Sa RN4220 lethal
C[C@@H]1CN([C@@H](C)CO)C(=O)c2cc(NC(=O)C3CC3)ccc2O[C@H]1CN(C)C(=O)NC1CCCCC1	-1	nt	nt	nt	nt
Cc1cc(C(=O)Nc2ncc(C)s2)c2ccccc2n1	10*	5	-11	2	1
Cc1cc(C=C2NC(=S)NC2=O)c(C)n1-c1cccnc1	nt	0	nt	nt	2
COCC(=O)N1CC[C@H]2[C@@H]1c1cc(-c3ccc(OC)cc3)ccc1N(C)[C@H]2CO	14*	nt	nt	nt	nt
CC(C)COC(=O)c1cccc2c1-c1ccccc1C2=NO	nt	96*	nt	nt	-4
CC(C)(C)OC(=O)C[C@@H]1C/C=C\C[C@@H](CC(=O)NCCO)C(=O)N2CCC[C@H]2COC1=O	2	nt	-18	-2	nt
CCOC(=O)N1CCN(C(=O)C2CCN(C(=O)c3ccccc3C)CC2)CC1	1	nt	-2	703*	nt
CC(C)Cn1c(=O)c(C(=O)N/N=C/c2cccc(F)c2)c(O)c2ccccc21	2	nt	21	-1	nt
Cc1ccc(CSc2nc3c(c(N(C)C)n2)CCCC3)cc1	nt	-11	-20	1	5
Cc1cn(CC(=O)NCCCc2ccccc2)c(=O)[nH]c1=O	1	nt	-14	0	nt
CCCCCCCCOC(=O)CCn1[nH]c(=O)c2ccccc2c1=O	nt	1	6	200*	4
C[C@@H]1CN([C@H](C)CO)C(=O)c2cc(-c3ccccc3F)cnc2O[C@H]1CN(C)C(=O)c1ccccn1	-1	nt	nt	nt	nt
Cn1c(O)c(C=Nc2ccc(N3CCOCC3)cc2)c(=O)n(C)c1=S	0	-7	-19	68*	4
COC(=O)C1=C(C)N(c2ccc(Cl)cc2)/C(=C/c2ccc(O)cc2)C1=O	1	-3	-19	0	48
CCCCCCCC(=O)N1CCN(c2cc3c(cc2F)c(=O)c(C(=O)O)cn3CC)CC1	0	99*	-15	0	95*
O=C1OC(c2ccccc2)=NC12CC2c1ccc(Cl)cc1 (stereo not drawn)	-9	3	-14	255*	-1
Cc1cc(N)ccc1NC(=O)c1ccccc1	nt	13	-16	1	3
CC=CC=CC(=O)N1CC2(CC(c3cccc(NC(=O)C=CC)c3)=NO2)CC1C(N)=O (stereo not drawn)	nt	-6	nt	nt	4
COc1ccc(CN(C)C[C@@H]2Oc3c(NC(=O)c4ccncc4)cccc3C(=O)N([C@@H](C)CO)C[C@H]2C)cc1	0	nt	nt	nt	nt
Cc1ccc(-n2c(O)c(/C=C/C=Nc3ccccc3)c(=O)[nH]c2=O)cc1	1	0	-2	0	6
O=C(Nc1nc(-c2ccc(Cl)s2)cs1)c1ccccc1	nt	94*	-37	1	6
CCOc1ccccc1NC(=S)NC(=O)c1ccco1	1	9	-28	75*	9
CCCCCCC[N+](CC)(CC)CCCCc1ccc(Cl)cc1	2	100*	-11	-1	95*
Cc1cc(C(C)(C)CC(C)(C)C)ccc1OCCOCC[N+](C)(C)Cc1ccccc1	7	100*	-26	?	101*
NC1=NCC(Cc2ccc(O)cc2)N1CCCCC1CCCCC1 (stereo not drawn)	nt	100*	nt	nt	101*
SMILES	TcdB inh	Sa ugtP lethal	PrP 5UTR inh	PfHsp40 rescue	Sa RN4220 lethal
COc1cc(/C=C(\C#N)C(=O)Nc2ccc3c(c2)OCCO3)ccc1O	15*	nt	-21	13	nt
CC(C)(C)C(=O)NC(=S)NNC(=O)c1ccc(-c2ccccc2)cc1	nt	89	13	-1	92*
Fc1ccc(-c2csc(=S)[nH]2)cc1	19*	2	-26	1	-1
CO[C@H]1CN(C)C(=O)c2ccc(NC(=O)Nc3ccccc3)cc2OC[C@@H](C)N(C(=O)Nc2c(C)noc2C)C[C@@H]1C	1	nt	nt	nt	nt
CN1/C(=C\C=C(/C#N)C(=O)Nc2ccc(Cl)cc2)C(C)(C)c2ccccc21	nt	nt	-18	-2	nt
O=C(NCCC(=O)N1CCN(c2ccccc2O)CC1)c1ccc(Br)cc1	2	7	6	301*	5
C[C@H]1CN([C@@H](C)CO)C(=O)c2c(c3ccccc3n2C)-c2ccccc2CO[C@H]1CN(C)S(C)(=O)=O	-1	nt	nt	nt	nt
O=C(Nc1ccc2oc(-c3ccncc3)nc2c1)c1ccccc1	1	11	-22	-1	2
CCC(=O)N(C)C[C@H]1Oc2ncc(-c3ccc(C#N)cc3)cc2C(=O)N([C@@H](C)CO)C[C@@H]1C	0	nt	nt	nt	nt
S=C(Nc1ccc(Cl)cc1)Nc1cccc2cnccc12	0	-16	-32	105*	-2
CO[C@@H]1CN(C)C(=O)c2cc(NS(C)(=O)=O)ccc2OC[C@H](C)NC[C@@H]1C	1	nt	nt	nt	nt
Cc1cccc(S(=O)(=O)N2CCCCN3[C@H](CO)[C@H](c4ccc(C#C[C@H](C)O)cc4)[C@H]3C2)c1	0	nt	nt	nt	nt
C[C@@H]1CCCCO[C@@H](CN(C)Cc2ccccc2)[C@@H](C)CN([C@H](C)CO)C(=O)c2cc(NC(=O)C3CCCCC3)ccc2O1	0	nt	nt	nt	nt
O=C(C1=C[C@@H](c2coc3ccccc3c2=O)C[C@@H](OCCCCO)O1)N1CCCCCCC1	-1	nt	nt	nt	nt
C/C=C/c1cnc2c(c1)C(=O)N([C@H](C)CO)C[C@@H](C)[C@H](CN(C)C(=O)NC1CCCC1)O2	1	nt	nt	nt	nt
S=C(NCCCc1ccccc1)Nc1ccccc1Cl	1	-34	-16	223*	-7
Cc1ccc(Cc2c(-c3ccc(C)cc3)nc3ccc(Cl)cn23)cc1	11*	nt	nt	nt	nt
O=C(NC1CCSc2ccccc21)c1cc([N+](=O)[O-])ccc1N1CCOCC1 (stereo not drawn)	1	3	-3	36*	2
COc1cc2c(cc1OC)C(c1ccc(O)cc1)NCC2 (stereo not drawn)	1	5	-2	74*	2
O=C(Nc1cccc(F)c1)N1CC(=O)N2[C@H](CO)[C@H](c3ccc(-c4ccc(F)cc4)cc3)[C@@H]2C1	-6	nt	nt	nt	nt
COc1ccc(S(=O)(=O)Nc2ccc3c(c2)C(=O)N(C)C[C@@H](OC)[C@H](C)CN[C@@H](C)CO3)cc1	0	nt	nt	nt	nt
CCCCCc1cc(OC)cc2c1C(=O)OC(C)(C)O2	1	6	3	72*	3
Cc1nnc(SCC(=O)c2ccc([N+](=O)[O-])cc2)s1	2	-2	-14	-1	3
CCn1c(SCc2ccccc2Cl)nc2ccccc21	nt	91*	-23	0	0
O=C(/C=C/c1ccccc1)c1cc(Br)ccc(=O)c1O	nt	99*	-28	332*	99*
Oc1ccc(CCNc2ncnc3ccc(Cl)cc23)cc1	11*	nt	8	-1	nt
Cc1cc(-c2ccc(NS(=O)(=O)c3ccccc3)c(C)c2)ccc1NS(=O)(=O)c1ccccc1	12*	19	-13	1	-3
Cc1cc(C(=O)COC(=O)c2cc(Cl)ccc2N)c(C)n1Cc1ccco1	0	99*	-124	-1	82
CCOC(=O)C1C2COc3ccc(OC)cc3C2N2C(=O)C(C)NC(=O)[C@@]12C (stereo partly drawn)	nt	0	nt	nt	5
